Data as given in PubChem BioAssay AID1851 (National Center for Advancing Translational Sciences (NCATS), 2009).
“And” between values parts separate entries of the source, which are not always exact repeats. Equal values may be shown once. Out of some 16,000 compounds screened, about 5,700 (36%) were called active. Not shown: some 24% with an inconclusive outcome. Calls follow the shape of the dose curve; as a rule, active = well fitted curve in the direction sought with a large enough effect; inconclusive = small, poorly fitted or top-dose-only effect, or effect the other way; inactive = no such curve, though single readings can be large or run the other way. The list shows a part of the results.

molecular target: Cytochrome P450 1A2 (Homo sapiens) (UniProt P05177); experiment: Cytochrome panel assay with activity outcomes; details: recombinant CYP, pro-luciferin dealkylation, luminescence, p450-cyp1a2; series mostly up to 57.1 µM; activity, negative = inhibition: at the top concentration
Sequence (P05177 whole entry, looked up): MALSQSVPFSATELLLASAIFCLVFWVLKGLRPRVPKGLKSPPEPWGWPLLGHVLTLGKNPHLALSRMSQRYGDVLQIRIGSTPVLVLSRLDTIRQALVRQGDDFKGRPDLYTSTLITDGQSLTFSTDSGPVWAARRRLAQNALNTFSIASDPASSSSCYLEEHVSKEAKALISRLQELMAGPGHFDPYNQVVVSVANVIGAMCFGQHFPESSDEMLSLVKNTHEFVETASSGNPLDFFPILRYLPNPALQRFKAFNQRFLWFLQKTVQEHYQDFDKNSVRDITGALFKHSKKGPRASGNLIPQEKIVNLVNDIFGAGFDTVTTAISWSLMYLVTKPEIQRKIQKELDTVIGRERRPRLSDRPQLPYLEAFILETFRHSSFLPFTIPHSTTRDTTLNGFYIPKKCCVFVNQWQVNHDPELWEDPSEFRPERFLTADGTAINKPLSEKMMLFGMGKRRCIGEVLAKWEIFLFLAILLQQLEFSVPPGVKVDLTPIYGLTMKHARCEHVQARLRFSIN
Description: The P450 gene superfamily is involved in the metabolism and clearance of xenobiotics. This assay used various human CYP P450 isozymes to measure the dealkylation of various pro-luciferin substrates to luciferin. The luciferin is then measured by luminescence after the addition of a luciferase detection reagent. Pro-luciferin substrate concentration in the assay was equal to its KM for its CYP P450 isozyme. Inhibitors and some substrates limit the production of luciferin, and decrease measured luminescence.
NCGC Assay Protocol Summary:
1, Reagent, 2 uL, Isozyme and Pro-Luciferin
2, Library compounds, 23 nl, 40 uM to 0.24 nM dilution series
3, Controls, 23 nl, Isozyme specific inhibitor
4, Reagent, 2 uL, NADPH regeneration solution
5, Incubation time, 60 min, Isozyme specific temperature
6, Reagent, 4ul, Detection reagent
7, Incubation time, 20 min, Isozyme specific temperature
8, Detection, 1 sec, ViewLux luminescent read
The luciferase-based P450-GloTM Screening Systems were obtained from Promega (Madison, WI) for CYP 1A2 (V9770), CYP 2C9 (V9790), CYP2 C19 (V9880), CYP 2D6 (V9890), and CYP 3A4 Luciferin-PPXE (V9910) and were adapted for 1,536-well microplates and an automated protocol. The control compounds furafylline for 1A2 (F124), sulfaphenazole for CYP 2C9 (S0758), ketoconazole for CYP 2C19 (K1003), quinidine for 2D6 (Q3625), and ketoconazole for 3A4 (K1003) were purchased from Sigma Aldrich (St. Louis, MO). Recombinant P450 enzymes were obtained from baculovirus constructs expressed in insect cells (BD/Gentest).
Medium-binding white solid Kalypsys plates used. Mixtures kept on ice. 1A2: 10 nM 1A2, 100 uM Luc-ME, 100 mM KPO4; 2C9: 10 nM 2C9, 100 uM Luc-H, 25 mM KPO4; 2C19: 5 nM 2C19, 10 uM Luc-H EGE, 50 mM KPO4; 2D6: 5 nM 2D6, 30 uM Luc-ME EGE, 100 mM KPO4; 3A4: 10 nM, 25 uM Luc-PPXE. All amounts are reflected in their final concentration, working concentration is 2x.
NADPH regeneration solution: 1.3 mM NADP+, 3.3 mM glucose-6-phosphate, 3.3 mM MgCl2, 0.4 U/mL glucose-6-phosphate dehydrogenase for all isozymes, 200 mM KPO4 for 3A4. Mixture prepared at RT but kept on ice during automated run.
RT incubation in auxilliary plate hotel for 1A2, 2D6, and 3A4; 37C for 2C9 and 2C19.
Keywords: P450, CYP1A2, CYP2C19, CYP2C9, CYP2D6, CYP3A4, Luciferase, MLSMR, MLSCN, NIH Roadmap, qHTS, NCGC
% is scaled to controls: 0 for no effect and ±100 for the full control effect.

activity, negative = inhibition, inactive:
CCCCNC(=O)C1CC(=O)N(c2ccc(OC)cc2)C1c1ccc(OC)cc1 (stereo not drawn) 1.32%, COc1ccc2c(c1OC)C(=O)N(C(C)C(=O)O)C2=O (stereo not drawn) 4.35%, COc1ccc2oc(-c3ccc(C)c(NC(=O)c4ccc(N5CCOCC5)c([N+](=O)[O-])c4)c3)nc2c1 -27%, COc1ccc(CNC(=O)CN(CC2CCCO2)C(=O)CNS(=O)(=O)c2ccccc2)cc1 (stereo not drawn) -14.5%, CC(=O)c1c(C(C)=O)c(C)n(NC(=O)c2ccncc2)c1C 8.59%, COc1ccc(C(=O)Nc2ccc3c(c2)nc(CN2CCN(C(C)=O)CC2)n3C)cc1 -4.28%, CCOC(=O)CCc1c(C)nc2ncnn2c1C -15.3%, Cc1cc(NC(=O)CSc2nnc(-c3ccccc3)n2Cc2ccco2)no1 -10.2%, CC[N+](CC)(CC)CCOc1cccc(OCC[N+](CC)(CC)CC)c1OCC[N+](CC)(CC)CC 10.9%, CCC(C)(NC(=O)c1ccccn1)C(=O)NC1CCCCC1 (stereo not drawn) -23.3%, Nc1nc(N)c(CCCCc2ccccc2)c(N)n1 -0.16% [at 2.29 µM], CO[C@H]1COC(=O)[C@@H](CCSC)NC(=O)C/C=C\[C@@H](C)[C@H](OC)COC(=O)[C@@H](OCc2ccccc2)/C=C\[C@@H]1C -4.15% [at 11.4 µM], Cn1cccc1C(=O)N1CCC[C@@]2(CCN(Cc3cc(C(F)(F)F)cc(C(F)(F)F)c3)C2)C1 -13.9%, CCOC(=O)CCN1C(=O)[C@H]2[C@H]3[C@H](O)[C@H](O)C/C(=N/OCc4ccccc4)[C@@H]3CC[C@@H]2C1=O 4.94% [at 11.4 µM], CO[C@@H]1COC(=O)[C@H](C)NC(=O)C/C=C\[C@@H](C)[C@@H](NS(=O)(=O)c2ccc(C)cc2)COC(=O)C/C=C\[C@@H]1C -6.59% [at 11.4 µM], O=C(NNS(=O)(=O)c1ccc(Cl)cc1)C1CCN(Cc2ccccc2)CC1 2.88%, CC1(C)CC(=O)c2cnc(N)nc2C1 3.27%, Cc1ccc(N[C@H](c2ccccc2)c2ccc3cccnc3c2O)cc1 -24.5% [at 2.29 µM], Nc1nc(-c2cc(-c3cccc4ccccc34)nc(N)n2)cc(-c2cccc3ccccc23)n1 -4.4% [at 2.29 µM], Cn1cccc1C(=O)N1CCC2(CCN(Cc3ccccc3)CC2)CC1 10.3%, CC(=O)Nc1ccc(Sc2ncccc2C(=O)Nc2ccc(F)cc2)cn1 4.19%, COC(=O)N1CCC2(CC1)CCN(c1ccccn1)CC2 2.64%, NC(N)=N/N=C\c1ccc(C2CCNCC2)cc1 -12% [at 2.29 µM], CO[C@@H]1COC(=O)CC=C[C@@H](C)[C@@H]2C=C[C@H](O)[C@@H](COC(=O)C/C=C\[C@H]1C)O2 -1.42% [at 11.4 µM], CC(=O)OC[C@H]1O[C@@H](O/N=C2/[C@H]3O[C@@H]3[C@@H](O)[C@H]3[C@H]2CCn2c(=O)n(-c4ccccc4)c(=O)n23)[C@H](OC(C)=O)[C@@H](OC(C)=O)[C@@H]1OC(C)=O 1.98% [at 11.4 µM], COc1cccc(Cn2c(=O)c(-c3cc(F)cc(F)c3)nc3cnc(N4CCN(C)CC4)nc32)c1 -16.9%, COc1ccc([C@H](O)c2ccccn2)cc1 -16% [at 11.4 µM], Cc1nnc(NC(=O)CCC(=O)NCc2cccs2)s1 -18%, COc1ccc(NC(=O)N2CC3(CCN(C(=O)c4ccc(OC)cc4)CC3)C2)cc1 -21.6%, O=C(NCCCN1CCOCC1)C1COc2ccccc2O1 (stereo not drawn) 5.54%, CN(C)C(=O)c1ccc(-c2cncnc2N2CCNCC2)cc1 0.554%, Oc1cc(CN2COc3ccccc32)c(O)cc1CNC1CCCCC1 -14.2% [at 11.4 µM], CC(C)(C)c1ccc(COC(=O)CNC(=O)CNC(=O)Cc2ccccc2)cc1 -5.5%, CO[C@H]1COC(=O)CCC[C@@H](C)[C@H](OC)COC(=O)[C@@H](C)NC(=O)C/C=C\[C@@H]1C 3.63% [at 11.4 µM], CC[C@@H](Nc1ncnc2nc[nH]c12)C(=O)O -2.91% [at 11.4 µM], COC(=O)CNC(=O)CN1C(=O)N(c2ccccc2)C(N(O)C(=O)Nc2ccccc2)C1(C)C (stereo not drawn) -12.4%, CCN1C(=O)[C@H]2[C@H]3[C@H](O)[C@H](O)C/C(=N/OC[C@@H](C)[C@H](OCc4ccccc4)C(C)C)[C@@H]3CC[C@@H]2C1=O -11.8% [at 11.4 µM], CCOC(=O)C(NC(C)=O)C(OC(C)=O)c1cccc(N(CCO)CCO)c1 (stereo not drawn) -4.35%, O=[N+]([O-])c1ccc(N2CCN(CCOc3nonc3-c3ccccc3)CC2)c(Cl)c1 -19.6%, COc1cccc(Cn2c(=O)c(-c3cc(F)cc(F)c3)nc3cnc(N4CCNCC4)nc32)c1 -17.6%, CCCC[C@@H]1CN2[C@H](c3ccc(Br)cc3)[C@@H](C)CC[C@H]2C(=O)O1 -6.09% [at 11.4 µM], CC(C)(C)c1cccc(Oc2nn[nH]n2)c1 -3.32%, Cc1cccc(C(=O)N2CCC(c3nc(-c4ccc(S(=O)(=O)N5CCOCC5)cc4)no3)CC2)c1 1.35%, COc1ccc(C(=O)NNC(=S)NC(=O)c2ccco2)cc1 -16.2%, COc1ccc(S(=O)(=O)Nc2ccc(S(=O)(=O)N3CCCCC3)cc2)cc1C -7.68%

AC50, inactive:
O=C(CCCN1CC=C(n2c(=O)[nH]c3ccccc32)CC1)c1ccc(F)cc1, O=C1c2ccccc2C(=O)N1CCCCN(C(=O)c1cccc([N+](=O)[O-])c1)c1ccc(Cl)cc1, CC(C)N=c1cc2n(-c3ccc(Cl)cc3)c3ccccc3nc-2cc1Nc1ccc(Cl)cc1

AC50, active:
CCOC(=O)C1=C(c2ccccc2)N=c2s/c(=C\c3cccc(O)c3)c(=O)n2C1c1cccs1 (stereo not drawn) 25.1 µM, c1csc(CNc2ncncc2-c2ccoc2)c1 2 µM, Cc1cnc(CNc2nc(-c3ccoc3)nc3ccccc23)cn1 2 µM, O=C(OCc1cccc(F)c1)c1ccc2c(c1)-c1ccccc1C2=O 3.55 µM, CN(C)Cc1ccccc1-c1nccc(NCc2cccs2)n1 0.794 µM, COc1ccc2c(=O)c(-c3ccccc3)c(C)oc2c1 2.51 µM, CC(C)(C)c1cc(/C=C(\C#N)C(N)=S)cc(C(C)(C)C)c1O 12.6 µM, O=C(Nc1ccc(F)cc1)c1cc(S(=O)(=O)N2CCCCC2)cs1 17.8 µM, Cc1ccc(NC(=S)Nc2ccc(Br)cc2)cc1 3.55 µM, COc1ccc2nc(SCC(=O)c3ccco3)[nH]c2c1 7.08 µM, COCCn1c(=O)c(-c2cccc(C#N)c2)nc2cnc(N3CCNCC3)nc21 10 µM, Cc1cc2nnc(SCCCCN3C(=O)c4ccccc4C3=O)n2c2ccccc12 15.8 µM, O=C(NCCc1ccccc1)c1noc2c1CCc1ccccc1-2 1.26 µM, COc1ccc2c(c1)C(c1ccc([N+](=O)[O-])cc1)=NNC(c1ccco1)=N2 5.01 µM, COCCNc1ccnc(-c2ccccc2CN(C)C)n1 5.01 µM, Cc1cccc(CNc2nc(-c3ccccc3CN(C)C)nc3ccccc23)c1 3.16 µM, C/C(=N/NS(=O)(=O)c1ccc(C)cc1)c1cccc(NC(=O)c2cccc(Cl)c2)c1 14.1 µM, c1ccc(Nc2nc(-c3ccc4c(c3)OCO4)nc3ccccc23)cc1 1.26 µM, CSc1nncn1/N=C/c1ccc2c(c1)OCO2 4.47 µM, CCN(CC)c1nc(Nc2ccccc2)nc(Oc2ccc(C(=O)OC)cc2)n1 12.6 µM, CNc1ccnc(-c2c(C)noc2C)n1 1.26 µM, O=[N+]([O-])c1cccnc1N1CCCCC1 5.01 µM, CN(C)S(=O)(=O)c1cc([N+](=O)[O-])ccc1N1CCCCCC1 14.1 µM, Cc1ccc(C(=O)Nc2ccccc2Oc2ccccc2)cc1[N+](=O)[O-] 12.6 µM, CCCSc1nnc2n(N)c(=O)c3ccccc3n12 4.47 µM, Cc1noc(C)c1C(=O)N1CCC2(CCN(Cc3nccs3)CC2)CC1 12.6 µM, CC(C)(C)Nc1nc(N2CCCC2)nc(N2CCCC2)n1 0.631 µM, CCNc1ncc2nc(-c3ccc(Cl)cc3)c(=O)n(C)c2n1 0.398 µM, Cc1ccccc1-c1nc(N2CCNCC2)c2ccccc2n1 5.01 µM, CC(C)C(=O)c1c(C(C)C)nn2ccccc12 0.631 µM, Cc1ccc(COc2ccc(Br)cc2/C=N/O)cc1 1.58 µM, CNc1ccnc(-c2ccccc2CN(C)C)n1 12.6 µM, c1ccc(-c2nc(CSc3n[nH]c(-c4cccs4)n3)cs2)cc1 2.82 µM, Cc1ccc(N(CCC#N)C(=O)CSc2ccc3c(c2)OCCO3)cc1 2 µM, CC1=NS(=O)(=O)c2cc(Cl)ccc2N1 3.16 µM and 2 µM, CSC(=NC#N)N1CCN(c2ccc(Cl)cc2)CC1 4.47 µM, CN=C1S/C(=C\c2ccc(Sc3ccc(Cl)cc3)o2)C(=O)N1C 3.55 µM, Clc1ccc(COn2c(-c3ccccc3)nc3ccccc32)cc1 1.58 µM, CCCn1c(N)c(C(=O)CSc2nc(C)cs2)c(=O)n(C)c1=O 15.8 µM, O=C(N/N=C/c1ccc(Cl)cc1Cl)c1cccc(F)c1 1.78 µM, Cc1ccccc1NC(=O)c1cccc2nc3ccccc3nc12 2 µM, Cc1ccc(C(=O)O/N=C\c2ccc(N3CCCCC3)c([N+](=O)[O-])c2)cc1 0.251 µM, CCCN1C(=O)/C(=C/c2ccc(C)s2)SC1=Nc1ccc(OC)cc1 11.2 µM, COCCn1c(=O)c(-c2ccccc2)nc2cnc(Nc3ccccc3)nc21 5.01 µM, CCOC(=O)c1ccc(Nc2nc(C(=O)OCC)nc3ccccc23)cc1 0.891 µM
